Results as given in the supplement of paper PMC3334620.
Over roughly 33,000 sequences, “E-score (-0.5 to 0.5)” has its median near -0.043; the highest 2% begin near 0.37. The sample holds the highest values, similar sequences and a random draw of the others, so the mix is not that of the screen.

Biological target: T1, Upc2 (UniProt Q12151)
T1 sequence: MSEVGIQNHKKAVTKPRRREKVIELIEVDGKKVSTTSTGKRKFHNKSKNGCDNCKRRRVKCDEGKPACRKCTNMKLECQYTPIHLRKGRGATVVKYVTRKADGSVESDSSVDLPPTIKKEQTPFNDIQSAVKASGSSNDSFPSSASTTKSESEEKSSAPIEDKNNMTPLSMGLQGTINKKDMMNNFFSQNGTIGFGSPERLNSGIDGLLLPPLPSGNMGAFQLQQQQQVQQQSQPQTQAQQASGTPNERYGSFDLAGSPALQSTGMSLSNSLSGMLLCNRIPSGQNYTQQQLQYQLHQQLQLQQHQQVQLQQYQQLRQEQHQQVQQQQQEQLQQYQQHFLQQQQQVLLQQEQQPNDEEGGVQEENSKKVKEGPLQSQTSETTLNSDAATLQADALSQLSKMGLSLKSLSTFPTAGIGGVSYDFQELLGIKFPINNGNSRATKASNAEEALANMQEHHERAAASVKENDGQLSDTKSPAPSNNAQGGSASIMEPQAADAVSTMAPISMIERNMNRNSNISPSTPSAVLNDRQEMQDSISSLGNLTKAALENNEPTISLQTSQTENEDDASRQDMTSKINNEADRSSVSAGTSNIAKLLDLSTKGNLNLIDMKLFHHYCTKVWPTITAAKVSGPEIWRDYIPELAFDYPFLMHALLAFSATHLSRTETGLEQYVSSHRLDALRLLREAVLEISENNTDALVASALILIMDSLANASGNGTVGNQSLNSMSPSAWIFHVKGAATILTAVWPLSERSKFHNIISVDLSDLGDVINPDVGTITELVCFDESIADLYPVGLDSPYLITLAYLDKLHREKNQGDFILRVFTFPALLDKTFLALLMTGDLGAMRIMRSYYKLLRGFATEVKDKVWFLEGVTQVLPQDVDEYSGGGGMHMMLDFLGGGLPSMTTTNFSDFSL
Assay: PBM E-score (8-mer binding enrichment) (E-score (-0.5 to 0.5)); higher = stronger / more preferred TF binding
Settings: protein concentration: 200 nM; construct: GST-full length
Summary of the method: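 Masliner-normalised scans of fluorescent anti-GST signal were the basis for scoring. That signal came from GST-tagged yeast transcription factors applied at about 100-200 nM to double-stranded universal all-10-mer Agilent arrays on fresh or once-stripped slides. Each ungapped eight-base word, pooled with its reverse complement, received an E-score from the Universal PBM Analysis Suite.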

Sequence	PBM E-score
CTATAAGA	0.247
GCAGTGGA	-0.123
CAATAGAA	-0.241
GAACGGGA	0.238
GCACCGAA	0.0996
CAAGGTGG	-0.0983
AGTCTTTA	-0.0445
ACGAACCG	0.378
GATACAAA	0.106
AGGTCGTG	0.0575
AAACGACT	0.456
CACCAATC	-0.249
GGCTCGTA	0.472
AATGGAGT	-0.266
AATACGTC	0.0421
ACGACACC	0.374
AACGAGAC	0.437
ACCCTGGC	-0.206
ATCGGTCG	0.197
ATACGGAG	0.411
GACGAAGA	-0.0247
CGTTAAAC	0.411
CATGAGTC	-0.0488
GGTACCCA	-0.0644
CCGAACGC	0.0534

Sequence	PBM E-score
CTGAAGAA	-0.299
CTCTTCGC	-0.12
ATACGACA	0.477
CGCCGTAC	0.408
CCACGACA	-0.131
AATTCGTC	0.0116
CTAACCGA	0.37
CGCCTGTA	-0.0476
CCTTGCGA	-0.195
ACAAATCT	0.0248
ACATTCGG	0.0333
AGTACCAG	-0.134
CAATACGC	0.0949
CGTATGAG	0.415
AAACCTGT	0.225
CGTACCAA	0.392
GGCACACA	-0.136
AGCGAGTA	0.269
GCTCCACC	-0.0776
ACAAACGC	0.225
CCCTCGGA	0.195
ACTTCGTC	0.0529
CCCGTTCC	0.327
ATCTAATC	-0.0686
CGGTCACA	0.0569

Sequence	PBM E-score
ACTCGACC	-0.0381
CACCTCCC	-0.174
CAGAATTC	-0.03
AGTAAACA	0.0452
CCTCGTAG	0.389
CCGCCCAG	-0.0999
GCTTACTA	-0.0799
ACAATAAT	0.0963
GACTGGAC	-0.215
CCTCTATC	-0.122
AACGCAAT	0.138
CTTCGCTC	0.208
AGGAACCC	0.0161
TAGAACCA	-0.0454
AGTACACA	0.143
AGCTGTAT	-0.0312
CATCACTA	-0.183
ATCGCAAG	-0.255
TAAATTGA	-0.0257
ATCTATAC	0.287
GTGTCGGA	0.0733
AGTGAGAC	-0.0557
CCCGAGCC	-0.0326
GGCTCGGA	0.0556
GTGAATAA	-0.0516

Sequence	PBM E-score
ACGTACCA	0.255
ATCAAATC	-0.078
AAAATGGC	-0.0658
AGCGACCT	0.132
CGAATTCA	0.0713
ACGTAAAA	0.268
AATTATGC	0.0912
CCGTATGA	0.392
CTACGGTC	0.109
CGTAGTAG	0.108
ACCGAACG	0.269
GCACGAGA	0.0181
GTACGGAA	0.377
AAAGATTC	0.0374
CCACCGAA	-0.00574
GACGTACA	0.305
GTCGTAAC	0.408
CGCAACGC	0.0437
AGCTACTC	-0.129
GAGTATAC	0.315
GTAAACCA	0.0531
CATCTTCA	-0.263
GATGAAAA	0.0354
AGTTCAAG	0.129
AGTACGCA	-0.0414

Sequence	PBM E-score
CTAACGAC	0.279
AGCAATCC	-0.121
AACGCGTT	0.248
ACGTTCCC	0.0935
ATTTGCTG	0.0559
ACCGACGG	0.108
CTTACGAA	0.399
CGTTAAGC	0.432
CCACGATA	-0.0526
ACCTCGTC	0.0626
CTCGTAAA	0.482
GGTTTAAC	0.138
ACGAGTGC	0.377
AACTTTCC	-0.281
CAAAGAAC	-0.0158
AGTTCGTG	0.158
ATGTACTG	-0.177
AGTCCAAT	-0.149
GCGTAAAA	0.302
CCCGTACC	0.383
CTCCCAAA	-0.0646
GCATCGAA	0.00261
TCTCTCCA	-0.118
CTCGTACC	0.481
ACGAGATA	0.355

Sequence	PBM E-score
CAGTGCTA	-0.0362
AACACAGA	-0.00201
ACGTACCC	0.203
TCGTAGCA	0.39
AACGAAGA	0.424
AGCTATAC	0.309
ACACGACG	0.267
AATCTGAC	-0.119
AAGGTAAT	0.0547
CGATCGAA	0.24
AAACGGTA	0.367
ACACGCTC	0.0594
ACTAAACA	-0.109
GCTTACGA	0.421
TACGAGAA	0.447
GGTACACA	-0.235
CGCTCAGA	0.121
ATCGTATG	0.455
AAAGAAGG	-0.138
ACAACGAG	0.257
CGATCGTC	0.128
CGGTATAG	0.225
AAGAACGA	0.408
TGACGACA	0.0658
CTCTTGCC	-0.16

Sequence	PBM E-score
ACGAGTCA	0.249
AAGCCCAC	-0.0729
GGTACAGA	-0.0181
ACCGAAGT	0.147
GACAGTGA	-0.0168
AAACGGTC	0.344
AACGAATT	0.378
TCACCTGA	-0.284
CTGTACGA	0.488
AGCCTTGC	-0.0435
ACGGTATA	0.274
CGGTAAAC	0.206
ACCGCTAC	0.14
ACCGTCGC	0.233
CCTAAACG	0.472
ATGGTACC	-0.257
CGAACGAA	0.398
GCACGACA	0.0592
ACACGAAG	0.211
CCTTACAA	-0.227
CGGCGCTC	0.16
ACGAGTGG	0.295
ATTGTTGG	-0.153
GGTTGACA	-0.0866
ATCGTAAA	0.448

Sequence	PBM E-score
GCCTCGGA	0.135
AACGAATC	0.39
AGTCGTGA	-0.0656
CAAGATAG	-0.0974
AGAATCAG	-0.0805
CCGACGGA	-0.0042
AGTATGAG	-0.125
GAGCGATA	0.218
CCGGGCTA	-0.18
GTCGGTTA	0.337
AACCGAGC	0.325
CGGAAGTA	0.0369
AGTTTATC	0.115
GTCGTAAA	0.477
CCGTATCG	0.319
ATGCGACG	0.306
ACACGGAG	-0.0181
CATTCGTC	0.0696
TTCGTAAA	0.459
AGTACGAA	0.384
CTACGGAC	-0.0487
TAACTCAA	-0.0155
CCTACACA	-0.118
CAGGAACG	0.396
CCACCGTA	0.399

Sequence	PBM E-score
TCGCTTAA	0.403
ATTAAACG	0.461
ACGTTTCA	0.116
ATATACTC	-0.0113
CCTTCGTA	0.441
CTCTCGTA	0.453
ACGAGAGC	0.375
TATCGTAA	0.384
CTCCCACC	-0.0368
TAAGTAAA	-0.00508
CCGAAAAA	0.0605
GCGTAGAA	0.0848
CGGGGCAG	0.131
AACGATAA	0.381
AGCAAGTC	-0.148
GCAAACAC	-0.00637
AGTCTACA	-0.115
ACGTACGA	0.431
GGCTATAC	0.299
